According to PubChem BioAssay (NCATS):
Where “and” joins values, the source holds several entries; their conditions need not be identical. Equal values may be shown once. Inconclusive results are not listed. A call without a number means that no potency is given here. Some structures have more than one record in an assay (separate samples or runs), and their calls can disagree. Calls of active or inactive are those of the source. Unless noted, calls follow the shape of the dose curve; as a rule, active = well fitted curve in the direction sought with a large enough effect; inconclusive = small, poorly fitted or top-dose-only effect, or another doubt; inactive = no such curve, though single readings can be large; an effect the other way counts as inactive or inconclusive.

Tests used:
[1] = qHTS for Inhibitors of Plasmodium falciparum (DD2) proliferation (AID 504314);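 also: parasite DNA measured by SYBR Green fluorescence after red cell lysis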
Outline: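 Erythrocytes infected with P. falciparum (0.3% parasitemia, 2.5% hematocrit final) were incubated with compounds for 72 h at 37C, 5% CO2. Parasite DNA was detected by SYBR Green I fluorescence after saponin/Triton lysis, normalized to artemisinin (0.29 uM) and DMSO controls.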

[2] = qHTS for Inhibitors of Plasmodium falciparum (GB4) proliferation (AID 504315); also: nearly all actives have a fitted effect of over 50% in size; also: potency is read from the fitted curve at half-maximal effect
Outline: (§1)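 Erythrocytes infected with P. falciparum line (0.3% parasitemia, 2.5% hematocrit final) incubated with compounds 72 h at 37 °C, 5% CO2; SYBR Green lysis buffer added, fluorescence read next day. Normalized to 0.29 uM artemisinin and DMSO.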

[3] = qHTS for Inhibitors of Plasmodium falciparum (7G8) proliferation (AID 504316); also: nearly all actives have a fitted effect of over 65% in size; also: potency is read from the fitted curve at half-maximal effect
Outline: as §1

[4] = qHTS for Inhibitors of Plasmodium falciparum (HB3) proliferation (AID 504318); also: nearly all actives have a fitted effect of over 60% in size; also: potency is read from the fitted curve at half-maximal effect
Outline: as §1

[5] = qHTS for Inhibitors of Plasmodium falciparum (CP250) proliferation (AID 504320); also: potency is read from the fitted curve at half-maximal effect
Outline: as §1

[6] = biological target: Atrial natriuretic peptide receptor 1 (Homo sapiens) (UniProt P16066); assay: Natriuretic polypeptide receptor (hNpr1) antagonism - Pilot CMLD screen (AID 1347052; calls by dose curve;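 also: HEK293 cells with hNpr1 stimulated by hNppA peptide at 0.1 nM; cGMP level read as GloSensor luciferase luminescence after agonist stimulation; series mostly up to about 9.2 µM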)
Atrial natriuretic peptide receptor 1 (Homo sapiens), sequence (P16066 whole entry, looked up): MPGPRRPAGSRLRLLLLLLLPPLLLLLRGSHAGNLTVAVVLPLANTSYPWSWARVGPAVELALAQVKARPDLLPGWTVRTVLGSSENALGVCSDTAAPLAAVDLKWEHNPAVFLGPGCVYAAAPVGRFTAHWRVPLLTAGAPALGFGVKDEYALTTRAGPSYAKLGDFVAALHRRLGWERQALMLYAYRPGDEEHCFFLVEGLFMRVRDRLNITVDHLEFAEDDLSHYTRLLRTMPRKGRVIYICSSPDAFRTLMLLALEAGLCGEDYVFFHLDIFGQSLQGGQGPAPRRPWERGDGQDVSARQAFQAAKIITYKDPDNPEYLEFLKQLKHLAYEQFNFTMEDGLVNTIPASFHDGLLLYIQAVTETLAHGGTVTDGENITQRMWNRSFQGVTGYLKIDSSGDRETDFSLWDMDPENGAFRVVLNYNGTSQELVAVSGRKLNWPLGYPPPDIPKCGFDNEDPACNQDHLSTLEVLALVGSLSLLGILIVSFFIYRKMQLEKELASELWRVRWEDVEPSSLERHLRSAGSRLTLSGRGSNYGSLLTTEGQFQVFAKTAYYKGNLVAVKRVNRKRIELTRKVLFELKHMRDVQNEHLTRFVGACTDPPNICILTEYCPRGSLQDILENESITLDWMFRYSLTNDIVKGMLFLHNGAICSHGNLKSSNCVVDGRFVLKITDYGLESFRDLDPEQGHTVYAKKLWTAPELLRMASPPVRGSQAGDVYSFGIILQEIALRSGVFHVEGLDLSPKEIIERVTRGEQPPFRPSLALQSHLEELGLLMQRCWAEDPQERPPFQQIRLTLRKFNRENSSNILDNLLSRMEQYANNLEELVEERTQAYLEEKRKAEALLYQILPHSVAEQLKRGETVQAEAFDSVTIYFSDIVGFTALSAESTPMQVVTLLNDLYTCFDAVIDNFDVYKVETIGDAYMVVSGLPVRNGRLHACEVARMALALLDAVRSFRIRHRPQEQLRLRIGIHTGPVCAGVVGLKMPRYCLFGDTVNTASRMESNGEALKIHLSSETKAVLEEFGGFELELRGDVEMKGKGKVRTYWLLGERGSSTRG

Row | SMILES | Potency [1] | Potency [2] | Potency [3] | Potency [4] | Potency [5] | Potency [6] | activity, negative = inhibition [1]
1 | Cc1ccccc1Nc1oc(-c2ccccc2)nc1CCc1ccccc1 | inactive | inactive and 1.51 µM (active) | inactive and 1.69 µM (active) | inactive and 1.69 µM (active) | inactive and 1.51 µM (active) | inactive | –
2 | CC1(OC(=O)C2CCCC2)C(=O)C=C2C=C3CCCN3C=C2C1=O (configuration not stated) | – | inactive | inactive | inactive | inactive | inactive | 0.418% [at 1.12 µM] (inactive)
3 | CC(CCC(=O)OC[C@H]1O[C@H](C#Cc2ccccc2)C=C[C@H]1Oc1ccc(C)cc1)=NOC[C@@H](O)COCc1ccco1 | inactive | inactive | inactive | inactive | inactive | inactive | –
4 | CCCCC1=CC2=CC(=O)C(C)(OC(=O)c3cnc4ccccc4n3)C(=O)C2=CO1 (configuration not stated) | inactive | inactive | inactive | inactive | inactive | inactive | –
5 | COC(=O)c1nnc(N[C@@H](Cc2c[nH]c3ccccc23)C(=O)OC)nc1C(=O)OC | inactive | inactive | inactive | inactive | inactive | inactive | –
6 | COc1ccc2c(c1)C(=O)[C@H](OC(=O)Nc1ccc(OC(F)F)cc1)[C@@H](c1ccc(OC)c(Br)c1)O2 | inactive | inactive | inactive | inactive | inactive | inactive | –
7 | COC(=O)C1=C[C@@H]([C@@H](C)[C@H](OC)c2ccccc2Br)[C@@H]2OCCC[C@H]12 | inactive | inactive | inactive | inactive | inactive | inactive | –
8 | COC(=O)C1=C(C(=O)OC)[C@@H]2N(Cc3ccccc3)c3ccccc3[C@@]23C[C@@H](C(=O)OC)N(C(=O)c2cccs2)C3=N1 | – | inactive | inactive | inactive | inactive | inactive | -0.326% [at 1.12 µM] (inactive)
9 | Cc1cc(F)ccc1O[C@H]1C=C[C@@H](c2ccc3c(c2)OCO3)O[C@H]1CO | inactive | inactive | inactive | inactive | inactive | inactive | –
10 | COC(=O)N1C2=C(c3ccccc3[C@@H]1CC(=O)O)[C@@H]1O[C@@H](C2)c2ccccc21 | inactive | inactive | inactive | inactive | inactive | inactive | –
11 | CC=CCCN1C=C(C(=O)OCC)C(c2ccccc2)NC1=O (configuration not stated) | inactive | inactive | inactive | inactive | inactive | inactive | –
12 | c1ccc(-c2nc(-c3ccccc3)c(Nc3ccc4ccccc4c3)o2)cc1 | inactive | inactive | inactive | inactive | inactive | inactive | –
13 | COC(=O)C1=C(C(=O)OC)[C@@H]2N(Cc3ccccc3)c3ccccc3[C@@]23C[C@@H](C(=O)OC)N(C(=O)c2cc(C)oc2C)C3=N1 | inactive | inactive | inactive | inactive | inactive | inactive | –
14 | Cc1noc(C)c1S(=O)(=O)N1CCc2nc(-c3ccccc3)c3c(c2C1)CO[C@@H](C)C3 | – | inactive | inactive | inactive | inactive | inactive | 2% [at 1.12 µM] (inactive)
15 | COc1ccc2c(c1)O[C@H](c1ccc3c(c1)OCO3)[C@@H](OC(=O)Nc1cc(OC)c(OC)c(OC)c1)C2=O | inactive | inactive | inactive | inactive | inactive | inactive | –
16 | CC1=CC[C@@H](C)O[C@@]2(C1)C(=O)Nc1cccc(Br)c12 | inactive | inactive | inactive | inactive | inactive | inactive | –
17 | CCCC[C@]12Cc3cc(C#N)ccc3[C@H](O1)c1c(c3ccccc3oc1=O)O2 | inactive | inactive | inactive | inactive | inactive | inactive | –
18 | COC(=O)C1=C(C)N(Cc2ccccc2)C(=NCc2ccc(OC)cc2)NC1c1ccccc1 (configuration not stated) | inactive | inactive | inactive | inactive | inactive | inactive | –
19 | COC(=O)[C@H](COC(C)(C)C)NC(=O)O[C@H]1C(=O)c2ccc(OC)cc2O[C@@H]1c1ccc2c(c1)OCO2 | inactive | inactive | inactive | inactive | inactive | inactive | –
20 | CCOC(=O)CNC(=O)O[C@@H]1C(=O)c2cc(OC)ccc2O[C@H]1c1cccc(OC)c1 | inactive | inactive | inactive | inactive | inactive | inactive | –
21 | COC1=C[C@H](C(=O)NCc2ccc(Cl)cc2)C(C)C(c2ccccc2)CC1=O (some centres not stated) | inactive | inactive | inactive | inactive | inactive | inactive | –
22 | CCCCC1=CC2=C(c3ccco3)C(=O)C(C)(OC(=O)c3ccc(OC)cc3)C(=O)C2=CN1CCCOC(C)C (configuration not stated) | inactive | inactive | inactive | inactive | inactive | inactive | –
23 | CO[C@H](C1CCCCC1)[C@H](C)C=CCC(=O)OCCCc1ccccc1 | inactive | inactive | inactive | inactive | inactive | inactive | –
24 | C=CCOC(=O)C(C(C)=O)[C@@H](NC(=O)OC)c1ccc(Cl)cc1 (some centres not stated) | inactive | inactive | inactive | inactive | inactive | inactive | –
25 | CC(C)Nc1oc(-c2ccccc2)nc1-c1ccc(C(F)(F)F)cc1 | inactive | inactive | inactive | inactive | inactive | inactive | –
26 | C=CCOC(=O)N[C@H](c1ccccc1)[C@H](C)C=CCC(=O)OC | inactive | inactive | inactive | inactive | inactive | inactive | –

Row | SMILES | Potency [1] | Potency [2] | Potency [3] | Potency [4] | Potency [5] | Potency [6] | activity, negative = inhibition [1]
27 | C=CCOC(=O)NC(CC(=Nc1ccc(OC)cc1)C(=O)OC)c1ccccc1 (configuration not stated) | inactive | inactive | inactive | inactive | inactive | inactive | –
28 | CCOC(=O)CN1C(=O)[C@@]2(CC(C)=C[C@@H](COCc3ccccc3)O2)c2ccccc21 | inactive | inactive | inactive | inactive | inactive | inactive | –
29 | CCOC(=O)CCN1C(=O)[C@@H]2[C@H]3[C@H](O)[C@H](O)CC(=NO[C@@H]4O[C@H](COC(C)=O)[C@@H](OC(C)=O)[C@H](OC(C)=O)[C@@H]4OC(C)=O)[C@H]3CC[C@H]2C1=O | inactive | inactive | inactive | inactive | inactive | inactive | –
30 | COC(=O)NC(CCc1ccccc1)C(C(C)=O)C(=O)OC (configuration not stated) | inactive | inactive | inactive | inactive | inactive | inactive | –
31 | C=C(C)C(=O)C=CCCCC=CC(=O)OCC | inactive | inactive | inactive | inactive | inactive | inactive | –
32 | COCC1=Cc2cc3c(cc2C(C(C(=O)OC)C(=O)OC)N1C(=O)OC)OCO3 (configuration not stated) | inactive | inactive | inactive | inactive | inactive | inactive | –
33 | CCOC(=O)CN1C(=O)[C@@]2(C[C@@H](C)C[C@@H](C)O2)c2ccccc21 | inactive | inactive | inactive | inactive | inactive | inactive | –
34 | CCCCCCC(=O)Cc1cc(OC)c(OC)cc1C=C(C(C)=O)C(=O)OC | inactive | inactive | inactive | inactive | inactive | inactive | –
35 | COCCN1C(=O)N(C)C(c2ccccc2)C(C(C)=O)=C1C (configuration not stated) | inactive | inactive | inactive | inactive | inactive | inactive | –
36 | COC(=O)N[C@@H](c1ccco1)[C@]1(C(C)=O)CCCC1=O | inactive | inactive | inactive | inactive | inactive | inactive | –
37 | CC(C)CON=C1C[C@@H](O)[C@@H](O)[C@@H]2[C@H]3C(=O)N(C4CCCCC4)C(=O)[C@@H]3CC[C@@H]12 | inactive | inactive | inactive | inactive | inactive | inactive | –
38 | CCN1C(=O)NC(CCc2ccccc2)C(C(=O)OC)=C1C (configuration not stated) | inactive | inactive | inactive | inactive | inactive | inactive | –
39 | OC[C@H]1O[C@H](c2ccccc2)C=C[C@H]1O | inactive | inactive | inactive | inactive | inactive | inactive | –
40 | C=C(C)C(=O)OC[C@@H]1CN2[C@H](c3ccc(Br)cc3)[C@H](C)CC[C@H]2C(=O)O1 | inactive | inactive | inactive | inactive | inactive | inactive | –
41 | C=CCOC(=O)C(C(C)=O)[C@@H](NC(=O)OC)c1cccc(C)c1 (some centres not stated) | inactive | inactive | inactive | inactive | inactive | inactive | –
42 | COC(=O)CCC(=O)OC1(C)C(=O)C=C2C=C3CCCN3C=C2C1=O (configuration not stated) | inactive | inactive | inactive | inactive | inactive | inactive | –
43 | COC(=O)[C@@]1(C=C2c3ccc(OC)cc3[C@@H](OC)[C@@H]2C)[C@@H]2C=CC[C@@H]21 | inactive | inactive | inactive | inactive | inactive | inactive | –
44 | C[C@@H]1C(c2ccccc2)=Cc2[nH]c(=O)[nH]c2C[C@@H]1C(=O)N1CCCC1 | inactive | inactive | inactive | inactive | inactive | inactive | –
45 | CC(=O)OC[C@H]1O[C@H](CC=NOCC[C@@H]2C=C[C@@H](OC(C)=O)[C@@H](COC(C)=O)O2)C=C[C@@H]1OC(C)=O | inactive | inactive | inactive | inactive | inactive | inactive | –
46 | C=CC1(O)C(OC)=CC2C(=O)C1C(c1ccccc1)C2C (configuration not stated) | inactive | inactive | inactive | inactive | inactive | inactive | –
47 | COC(=O)[C@H]1O[C@@H](c2cc(OC)c(C)c(OC)c2OCc2ccccc2)[C@H](C)[C@H]2O[C@@]12C | inactive | inactive | inactive | inactive | inactive | inactive | –
48 | COC(=O)C=C[C@H]1c2ccccc2[C@@H](OC)[C@@H]1C | inactive | inactive | inactive | inactive | inactive | inactive | –
49 | COC(=O)N[C@H](CC(C)=O)c1cccs1 | inactive | inactive | inactive | inactive | inactive | inactive | –
50 | CCCCCCCc1cc2ccccc2c2c(C(=O)OC)cc(C(=O)OC)n12 | inactive | inactive | inactive | inactive | inactive | inactive | –
51 | COC1=C[C@H](C(=O)NCc2ccccc2)[C@@]2(C)Cc3ccccc3[C@@H]2CC1=O | inactive | inactive | inactive | inactive | inactive | inactive | –
52 | CCN1C(=O)[C@H]2[C@H]3C(=CC[C@@H]2C1=O)C1(OCCCO1)[C@@H]1O[C@H]1[C@H]3O | inactive | inactive | inactive | inactive | inactive | inactive | –
